Pf growth 48h: Primary qHTS for delayed death inhibitors of the malarial parasite plastid, 48 hour incubation; P. falciparum luciferase growth in erythrocytes, 48 h; AID 504832, 2011; Potency, µM (highest dose often 28.7 µM), hits mostly inhibitors; 310,000 tested, 5.9% active
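Compounds are pin-transferred into medium, infected erythrocytes (2% hematocrit, 0.1% parasitemia final) are added, and plates sit one parasite generation at 37 C in 5% CO2. Detection reagent is then added and luminescence measured.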
Pf growth 96h: Primary qHTS for delayed death inhibitors of the malarial parasite plastid, 96 hour incubation | Potency, µM (doses to about 28.7 µM), most hits filed as inhibitors | P. falciparum luciferase reporter growth, 96 h | 320,000 tested, 6.9% active
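96 h incubation, 37 C, 5% CO2, of luciferase-reporter P. falciparum-infected RBCs (2% hematocrit, 0.05% parasitemia final) with test compounds; endpoint luminescence.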
CHX counter: Cycloheximide Counterscreen for Small Molecule Inhibitors of Shiga Toxin | cell reporter, cycloheximide protein synthesis inhibition counterscreen | 300,000 tested, 12% active | max response, %; in the data active = max response mostly above about 13%, no sharp cut-off; inactive = mostly below about 14%; note: read at 38.3 µM for the half of the compounds with a filed dose
Sm TGR block: qHTS Assay for the Inhibitors of Schistosoma Mansoni Peroxiredoxins | 360,000 tested, 3% active | AID 485364, 2010 | Schistosoma mansoni thioredoxin glutathione reductase (TGR), Q962Y6 | purified TGR, DTNB reduction, TNB absorbance 405 nm | Potency, µM (top dose mostly 114 µM), hits mostly inhibitors; note: nearly all actives have a fitted effect of over 60% in size
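TGR 20 nM + NADPH 100 uM (dispensed conc.), cpd preinc 15 min RT; start with NADPH (500 uM addition) then DTNB (15 mM addition). Kinetic TNB absorbance, 405 nm filter. Four-parameter Hill fit across titration.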
NS1 function inh: qHTS Assay for Inhibitors of Influenza NS1 Protein Function | Potency, µM (doses to about 46.1 µM) | 270,000 tested, 0.4% active; calls by dose curve; note: actives are rising curves; nearly all actives have a fitted effect of over 50% in size
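Growth recovery, yeast-based: influenza A NS1 expressed in S. cerevisiae causes slow growth, and suppressors are detected by OD600. The parent strain without NS1 is used as positive control.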
Shiga toxin inh: A qHTS for Small Molecule Inhibitors of Shiga Toxin | Vero cells, Shiga toxin protein synthesis inhibition reporter | inhibition, % at 38.7 µM | 290,000 tested, 9.2% active | AID 2315, 2010; in the data active = inhibition mostly above about 28%, no sharp cut-off; inactive = mostly below about 43%
A number is an active result; n = inactive; u = inconclusive; x = not tested or not shown; [ ] = dose if it differs, or a comment. In the library only some 21% were active in any assay of this set; here they are far more common. Unless noted, calls come from the whole dose curve; as a rule, active = well fitted curve in the direction sought with a large enough effect; inconclusive = small, poorly fitted or top-dose-only effect, or another doubt; inactive = no such curve, though single readings can be large; an effect the other way counts as inactive or inconclusive.

SMILES	Pf growth 48h	Pf growth 96h	CHX counter	Sm TGR block	NS1 function inh	Shiga toxin inh
O=C(CC1C(=O)NCCN1Cc1ccccc1C(F)(F)F)NC1CCCCCC1 (stereo not drawn)	n	u	n	25µM	n	n
COc1cccc(C(=O)Nc2c(F)c(F)c(F)c(F)c2F)c1	n	n	n	n	n	n
CC(C)C(C)NC(=O)Cn1cnc2c(oc3ccccc32)c1=O (stereo not drawn)	n	n	17	n	n	n
O=C(COc1ccc2c(c1)OCO2)Nc1nncs1	n	n	18	n	n	n
O=S(=O)(/C=C/c1ccccc1)N1CCOCC1	n	n	n	n	n	n
Cc1ccc(CNC(=O)C2CCN(S(=O)(=O)N3CCC4(CC3)OCCO4)CC2)cc1	n	u	n	n	n	n
CC1CCCN(C(=O)CSc2cnc3ccccc3n2)C1 (stereo not drawn)	x	n	58.2	n	n	111.1
COc1ccc(C(C)=O)cc1CSc1nc2cc(C(=O)O)ccc2c(=O)n1Cc1ccccc1	n	n	n	22µM	u	n
CCC(NC(=O)c1ccccc1Br)c1ccccc1 (stereo not drawn)	n	n	n	n	n	n
COc1ccc(/C=N/NC(=O)c2nonc2N)cc1OC	n	n	34	n	n	80
O=C(CSc1nc2ccc([N+](=O)[O-])cc2s1)NC1CCS(=O)(=O)C1 (stereo not drawn)	u	u	n	n	x	n
CC(=O)/C(N=Nc1ccc(SC(F)F)cc1)=C(\C)O	n	n	44	n	x	59
COc1ccc(OCCN2CCN(C(=O)c3ccc(OC)c(OC)c3)CC2)cc1	n	n	n	n	n	n
COc1ccc(CCNCc2ccc(F)cc2)cc1OC	n	x	n	n	n	n
CCOc1ccc(NC(=O)CC2C(=O)N(c3ccc(OC)cc3)C(=O)N2C2CCCCC2)cc1 (stereo not drawn)	x	x	x	n	x	x
COCCn1c(-c2ccccc2)nc2ccccc21	n	n	65.6	n	u	96.1
CCC(=O)N1CCc2cc(Br)cc(S(=O)(=O)NCc3cccc(OC)c3)c21	x	x	x	n	x	x
O=C(N/N=C/c1ccc2ncccc2c1)c1cc(-c2cccs2)nc2ccccc12	u	u	n	n	n	n
NC(=S)n1[nH]c(-c2ccc([N+](=O)[O-])cc2)c(N=Nc2cccc(Cl)c2)c1=O	u	n	n	n	x	n
CCCC(=O)NC(NC(=S)Nc1ccc(N=Nc2ccccc2)cc1)C(Cl)(Cl)Cl (stereo not drawn)	u	n	34.6	n	n	39.4
Cc1ccc2c(c1)C(=C(C#N)C#N)C(=O)N2CCN1CCOCC1	n	n	n	3.2µM	n	n
COc1ccc(CNC(=O)Cn2ncn3cccc3c2=O)cc1	n	n	26	n	x	n
Cc1cc(C)nc(Nc2nc3ccccc3o2)n1	u	n	27.4	n	n	45.3
CC1N/C(=C\C(=O)c2ccccc2)N(O)C1(C)C (stereo not drawn)	n	n	37	n	n	76
C[C@]1(C(=O)NCc2cc(F)cc(C(F)(F)F)c2)C=C[C@@H](Cc2ccccc2)N1C(=O)c1ccccc1	u	u	n	n	n	n
SMILES	Pf growth 48h	Pf growth 96h	CHX counter	Sm TGR block	NS1 function inh	Shiga toxin inh
CCOC(=O)c1c(C)[nH]c(N=Nc2ccc(C)cc2)c1C	n	x	31.5	n	n	n
COC(=O)c1ccccc1C(=O)N1CCCC(CCC(=O)NCc2ccc(F)c(F)c2)C1 (stereo not drawn)	n	n	40.8	n	n	92.8
COc1ccc(CC(C#N)(CO)c2nc3ccccc3[nH]2)cc1 (stereo not drawn)	u	2.3µM	n	n	n	n
Oc1ccc(COc2cccc3ccccc23)c2cccnc12	2.6µM	5.2µM	x	8.9µM	x	x
N#Cc1sc2nc(-c3cccs3)cc(-c3ccc(Cl)cc3)c2c1N	u	u	n	n	n	n
Cn1nc(C(F)(F)F)c(/C=N/OC(=O)c2ccccc2Cl)c1SCc1ccccc1Cl	13µM	u	n	n	n	n
O=C(c1cc(-c2ccco2)on1)N1CCN(c2ccccc2)CC1	n	u	n	n	n	n
CC(=C1C(=O)c2ccccc2C1=O)N1CCN(Cc2ccccc2)CC1	n	u	n	39.8µM	n	n
COc1ccc(OCc2nc3ccccc3n2C(C)C)cc1	n	n	n	n	n	n
CCCCNC(=O)c1cc2cc(OC)ccc2[nH]1	n	n	14	n	n	n
O=[N+]([O-])c1ccc(NCCOc2ccccc2Cl)nc1	n	u	29	n	n	44
CCOc1ccc(-c2c(C)nn3c(C)c(C(=O)NCC(C)c4ccccc4)cnc23)cc1OCC (stereo not drawn)	x	x	x	n	x	x
Cc1ccc(S(=O)(=O)C2(C(=O)Nc3ccc(Cl)c(C(F)(F)F)c3)CC2)cc1	x	x	x	n	x	x
Cc1cc(C(F)(F)F)c(C#N)c(SCC(=O)Nc2nc3cc(Br)ccc3s2)n1	n	n	39	n	n	33
CCCCC(=O)OCc1nc2ccccc2s1	n	n	28	n	n	n
CN(C)c1ccc(CNC(=O)CCCN2C(=O)c3cccnc3Oc3ccc(Cl)cc32)cc1	x	x	x	n	x	x
CCOc1ccc(C(=O)NCC(=O)OCC(=O)N2CCCC2)cc1	n	n	n	n	x	n
COc1ccc(Cl)cc1S(=O)(=O)N1CCN(Cc2cccc(F)c2)CC1	x	x	x	n	x	x
CS(=O)(=O)Nc1cccc(C2=NN(C(=O)c3cccc([N+](=O)[O-])c3)C(c3cccs3)C2)c1 (stereo not drawn)	n[0.00184 µM]	n	n	n	n	n
CCOc1ccc(/C=N/n2cc(-c3ccccc3)[nH]c2=S)cc1	u	u	19	n	n	n
N#Cc1ccc(COc2cccc3cccnc23)cc1	n	n	24.9	n	n	35.7
Cc1cccc(NC(=S)NC(=O)c2cc(-c3ccccc3)nc3ccccc23)c1	n	n	n	n	n	n
Cc1cccc(NCc2nnc3n2CCCCC3)c1C	x	x	x	n	x	x
COC(=O)c1c(C)[nH]c(C(=O)/C=C/c2ccccc2Cl)c1C	n	n	60.6	n	n	104.7
COC(=O)CCCC(=O)N1CCCC(CCC(=O)NCc2ccc(F)c(F)c2)C1 (stereo not drawn)	8.28µM	n	n	n	n	n
SMILES	Pf growth 48h	Pf growth 96h	CHX counter	Sm TGR block	NS1 function inh	Shiga toxin inh
COC(=O)c1cnn(-c2cc(Oc3ccccc3)ncn2)c1N	n	n	22.9	n	n	n
Cc1cccc(C2c3[nH]c4ccccc4c3CCN2C(=O)c2ocnc2C)n1 (stereo not drawn)	n	u	n	n	n	n
CC(NC(=O)C1CCN(C(=O)c2cccs2)CC1)c1ccc(S(N)(=O)=O)cc1 (stereo not drawn)	u	n	x	n	x	x
Cc1cnc(C(=O)OC(C)C(=O)NCc2ccccc2)cn1 (stereo not drawn)	n	n	x	n	x	x
CC(=O)Nc1ccc(S(=O)(=O)NCC(=O)OCC(=O)NC(=O)C2CCCCC2)cc1	n	n	21	n	n	n
S=C(Nc1ccc(Nc2ccccc2)cc1)Nc1ccccn1	u	n[5.75 µM]	37	x	n	100

Bioassay records deposited in PubChem BioAssay by National Center for Advancing Translational Sciences (NCATS).
